Only a selection was taken, and the strongest signals are over-represented in it overall.
Experiments:
Experiment in all cases: glycan array binding signal (z-score within array); higher = stronger binding
Details in all cases: glycan notation: IUPAC condensed, linker removed
[1] = target: Fuc(a1-2)Gal6S(b1-3)GlcNAc6S
How it was run: (§1)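 From the Consortium for Functional Glycomics database, 3228 arrays were curated, keeping only those whose protein sequence was available. Binding is given as a within-array Z-score averaged across arrays sharing a protein sequence and across linkers. Negative Z-scores can be read as non-binding.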

[2] = target: Fuc(a1-2)[Gal(a1-3)]Gal(b1-3)GlcNAc(b1-2)Man(a1-3)[Fuc(a1-2)[Gal(a1-3)]Gal(b1-3)GlcNAc(b1-2)Man(a1-6)]Man(b1-4)GlcNAc(b1-4)[Fuc(a1-6)]GlcNAc
How it was run: as §1

[3] = target: Fuc(a1-2)[GalNAc(a1-3)]Gal(b1-4)[Fuc(a1-3)]GlcNAc(b1-3)GalNAc
How it was run: as §1

[4] = target: Fuc(a1-3)[Gal(b1-4)]GlcNAc
How it was run: as §1

[5] = target: Fuc(a1-3)[Gal(b1-4)]GlcNAc(b1-3)Gal(b1-4)[Fuc(a1-3)]GlcNAc
How it was run: as §1

[6] = target: Fuc(a1-3)[Gal(b1-4)]GlcNAc(b1-3)Gal(b1-4)[Fuc(a1-3)]GlcNAc(b1-3)Gal(b1-4)[Fuc(a1-3)]GlcNAc
How it was run: as §1

[7] = target: Gal(a1-4)Gal(b1-4)GlcNAc(b1-2)Man(a1-3)[Gal(a1-4)Gal(b1-4)GlcNAc(b1-2)Man(a1-6)]Man(b1-4)GlcNAc(b1-4)GlcNAc
How it was run: as §1

Gal(b1-2)Gal = target: Gal(b1-2)Gal
How it was run: as §1

[8] = target: Gal(b1-3)[Fuc(a1-4)]GlcNAc(b1-6)GalNAc
How it was run: as §1

[9] = target: Gal(b1-3)[Neu5Ac(a2-6)]GalNAc
How it was run: as §1

[10] = target: Gal(b1-4)GlcNAc(b1-2)Man(a1-3)[Gal(b1-4)GlcNAc(b1-2)Man(a1-6)]Man(b1-4)GlcNAc(b1-4)[Fuc(a1-6)]GlcNAc
How it was run: as §1

[11] = target: Gal(b1-4)GlcNAc(b1-2)Man(a1-6)[Man(a1-3)]Man(b1-4)GlcNAc(b1-4)GlcNAc
How it was run: as §1

[12] = target: Gal(b1-4)GlcNAc(b1-3)Gal(b1-4)GlcNAc
How it was run: as §1

[13] = target: Gal(b1-4)GlcNAc(b1-3)Gal(b1-4)GlcNAc(b1-3)Gal(b1-4)GlcNAc(b1-3)Gal(b1-4)GlcNAc(b1-3)Gal(b1-4)GlcNAc(b1-2)Man(a1-3)[Gal(b1-4)GlcNAc(b1-3)Gal(b1-4)GlcNAc(b1-3)Gal(b1-4)GlcNAc(b1-3)Gal(b1-4)GlcNAc(b1-3)Gal(b1-4)GlcNAc(b1-2)Man(a1-6)]Man(b1-4)GlcNAc(b1-4)GlcNAc
How it was run: as §1

[14] = target: Gal(b1-4)GlcNAc(b1-3)Gal(b1-4)GlcNAc(b1-3)Gal(b1-4)GlcNAc(b1-3)Gal(b1-4)GlcNAc(b1-3)Gal(b1-4)GlcNAc(b1-2)Man(a1-3)[Gal(b1-4)GlcNAc(b1-3)Gal(b1-4)GlcNAc(b1-3)Gal(b1-4)GlcNAc(b1-3)Gal(b1-4)GlcNAc(b1-3)Gal(b1-4)GlcNAc(b1-2)Man(a1-6)]Man(b1-4)GlcNAc(b1-4)[Fuc(a1-6)]GlcNAc
How it was run: as §1

[15] = target: Gal(b1-4)GlcNAc(b1-3)Gal(b1-4)GlcNAc(b1-3)Gal(b1-4)GlcNAc(b1-3)Gal(b1-4)GlcNAc(b1-3)Gal(b1-4)GlcNAc(b1-3)Gal(b1-4)GlcNAc(b1-2)Man(a1-3)[Gal(b1-4)GlcNAc(b1-3)Gal(b1-4)GlcNAc(b1-3)Gal(b1-4)GlcNAc(b1-3)Gal(b1-4)GlcNAc(b1-3)Gal(b1-4)GlcNAc(b1-3)Gal(b1-4)GlcNAc(b1-2)Man(a1-6)]Man(b1-4)GlcNAc(b1-4)GlcNAc
How it was run: as §1

[16] = target: Gal(b1-4)GlcNAc(b1-3)[GlcNAc(b1-6)]Gal(b1-4)GlcNAc
How it was run: as §1

Gal3S6S(b1-4)GlcNAc6S = target: Gal3S6S(b1-4)GlcNAc6S
How it was run: as §1

Gal4S6S(b1-4)GlcNAc = target: Gal4S6S(b1-4)GlcNAc
How it was run: as §1

Gal6S(b1-3)GlcNAc6S = target: Gal6S(b1-3)GlcNAc6S
How it was run: as §1

GalNAc(b1-4)GlcNAc6S = target: GalNAc(b1-4)GlcNAc6S
How it was run: as §1

GlcA(b1-3)Gal = target: GlcA(b1-3)Gal
How it was run: as §1

[17] = target: GlcNAc(b1-2)Man(a1-3)[GlcNAc(b1-4)][GlcNAc(b1-2)Man(a1-6)]Man(b1-4)GlcNAc(b1-4)GlcNAc
How it was run: as §1

[18] = target: GlcNAc(b1-3)Gal(b1-4)GlcNAc
How it was run: as §1

[19] = target: GlcNAc(b1-3)Gal(b1-4)GlcNAc(b1-3)Gal(b1-4)GlcNAc(b1-2)Man(a1-3)[GlcNAc(b1-3)Gal(b1-4)GlcNAc(b1-3)Gal(b1-4)GlcNAc(b1-2)Man(a1-6)]Man(b1-4)GlcNAc(b1-4)GlcNAc
How it was run: as §1

[20] = target: GlcNAc(b1-3)Gal(b1-4)GlcNAc(b1-3)Gal(b1-4)GlcNAc(b1-3)Gal(b1-4)GlcNAc(b1-2)[GlcNAc(b1-3)Gal(b1-4)GlcNAc(b1-3)Gal(b1-4)GlcNAc(b1-3)Gal(b1-4)GlcNAc(b1-6)]Man(a1-6)[GlcNAc(b1-3)Gal(b1-4)GlcNAc(b1-3)Gal(b1-4)GlcNAc(b1-3)Gal(b1-4)GlcNAc(b1-2)Man(a1-3)]Man(b1-4)GlcNAc(b1-4)[Fuc(a1-6)]GlcNAc
How it was run: as §1

[21] = target: GlcNAc(b1-3)Gal(b1-4)GlcNAc(b1-3)Gal(b1-4)GlcNAc(b1-3)Gal(b1-4)GlcNAc(b1-3)Gal(b1-4)GlcNAc(b1-2)Man(a1-3)[GlcNAc(b1-3)Gal(b1-4)GlcNAc(b1-3)Gal(b1-4)GlcNAc(b1-3)Gal(b1-4)GlcNAc(b1-3)Gal(b1-4)GlcNAc(b1-2)Man(a1-6)]Man(b1-4)GlcNAc(b1-4)[Fuc(a1-6)]GlcNAc
How it was run: as §1

[22] = target: Man(a1-2)Man(a1-6)[Man(a1-3)]Man(a1-6)[Man(a1-2)Man(a1-2)Man(a1-3)]Man(b1-4)GlcNAc(b1-4)GlcNAc
How it was run: as §1

Man(a1-3)[Man(a1-6)]Man = target: Man(a1-3)[Man(a1-6)]Man
How it was run: as §1

[23] = target: Man(a1-3)[Man(a1-6)]Man(b1-4)GlcNAc(b1-4)GlcNAc
How it was run: as §1

[24] = target: Neu5Ac(a2-3)Gal(b1-3)GlcNAc(b1-2)[Neu5Ac(a2-3)Gal(b1-3)GlcNAc(b1-4)]Man(a1-6)[Neu5Ac(a2-3)Gal(b1-3)GlcNAc(b1-2)Man(a1-3)]Man(b1-4)GlcNAc(b1-4)GlcNAc
How it was run: as §1

[25] = target: Neu5Ac(a2-3)Gal(b1-3)[Neu5Ac(a2-6)]GalNAc
How it was run: as §1

[26] = target: Neu5Ac(a2-3)Gal(b1-4)GlcNAc(b1-3)Gal
How it was run: as §1

[27] = target: Neu5Ac(a2-3)Gal6S(b1-4)GlcNAc
How it was run: as §1

[28] = target: Neu5Ac(a2-6)Gal(b1-4)GlcNAc(b1-3)Gal(b1-4)GlcNAc(b1-2)Man(a1-3)[Neu5Ac(a2-6)Gal(b1-4)GlcNAc(b1-3)Gal(b1-4)GlcNAc(b1-2)Man(a1-6)]GalNAc
How it was run: as §1

[29] = target: Neu5Ac(a2-6)Gal(b1-4)GlcNAc6S
How it was run: as §1

[30] = target: Neu5Gc(a2-3)Gal(b1-4)GlcNAc(b1-3)Gal(b1-4)GlcNAc(b1-2)Man(a1-3)[Neu5Gc(a2-3)Gal(b1-4)GlcNAc(b1-3)Gal(b1-4)GlcNAc(b1-2)Man(a1-6)]Man(b1-4)GlcNAc(b1-4)GlcNAc
How it was run: as §1

[31] = target: Neu5Gc(b2-6)Gal(b1-4)GlcNAc
How it was run: as §1

B1: MUB70 (Lactobacillus reuteri) (protein)
chain: CVHVQYIDGETDQMLRQDDLDGYTDETIPYSTAEGIKKFEGDGYELFKDNFPAGEKFDNDDTNDQFYTVIF
glycan array binding signal (z-score) [1]: 2.39 | glycan array binding signal (z-score) [2]: -0.317 | glycan array binding signal (z-score) [3]: -0.274 | glycan array binding signal (z-score) [4]: -0.273 | glycan array binding signal (z-score) [5]: -0.143 | glycan array binding signal (z-score) [6]: -0.805 | glycan array binding signal (z-score) [7]: 0.445 | glycan array binding signal (z-score) (Gal(b1-2)Gal): 2.16 | glycan array binding signal (z-score) [8]: -0.459 | glycan array binding signal (z-score) [9]: 0.618 | glycan array binding signal (z-score) [10]: -0.056 | glycan array binding signal (z-score) [11]: 0.734 | glycan array binding signal (z-score) [12]: -0.399 | glycan array binding signal (z-score) [13]: 0.479 | glycan array binding signal (z-score) [14]: 2.07 | glycan array binding signal (z-score) [15]: 2.37 | glycan array binding signal (z-score) [16]: -0.071 | glycan array binding signal (z-score) (Gal3S6S(b1-4)GlcNAc6S): 3.78 | glycan array binding signal (z-score) (Gal4S6S(b1-4)GlcNAc): 1.99 | glycan array binding signal (z-score) (Gal6S(b1-3)GlcNAc6S): 4.49 | glycan array binding signal (z-score) (GalNAc(b1-4)GlcNAc6S): 0.276 | glycan array binding signal (z-score) (GlcA(b1-3)Gal): -0.592 | glycan array binding signal (z-score) [17]: 0.036 | glycan array binding signal (z-score) [18]: -0.453 | glycan array binding signal (z-score) [19]: 2.17 | glycan array binding signal (z-score) [20]: 0.94 | glycan array binding signal (z-score) [21]: 0.523 | glycan array binding signal (z-score) [22]: 0.042 | glycan array binding signal (z-score) (Man(a1-3)[Man(a1-6)]Man): -0.052 | glycan array binding signal (z-score) [23]: -0.322 | glycan array binding signal (z-score) [24]: 6.11 | glycan array binding signal (z-score) [25]: 1.18 | glycan array binding signal (z-score) [26]: 0.155 | glycan array binding signal (z-score) [27]: -0.909 | glycan array binding signal (z-score) [28]: 0.348 | glycan array binding signal (z-score) [29]: 2.67 | glycan array binding signal (z-score) [30]: 1.95 | glycan array binding signal (z-score) [31]: 0.109
